# Reference: PubChem BioAssay AID1159580 (chemical genetic matrix, 2015)
# Among all 5,500 compounds or so, about 2,000 (36%) were called active. About 18% were inconclusive and are not listed. This is one part of the list. A number with no mark means an inactive call. Cut-off read from the data, not from the text of the source: active = normalized growth mostly below about 0.91 (no sharp cut-off); inconclusive = no clear call, values can overlap the other calls; inactive = mostly above about 0.92.
# Test: chemical genetic growth profiling, strain panel (AID 1159580);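 note: tested at 20 µM; growth read once vehicle control cultures reached saturation at 30 °C; 1 = growth at the plate median or of vehicle wells; lower values mean less growth of the strain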
# Settings: S. cerevisiae deletion strains, growth OD
smiles,measurement,setting,value
CC(=O)O[C@@H]1c2c(ccc3ccc(=O)oc23)OC(C)(C)[C@@H]1OC(=O)CC(C)C,normalized growth,"locus YAL021C, strain ccr4, hits give low values",1.03
same,normalized growth,"locus YAL026C, strain drs2, hits give low values",0.993
same,normalized growth,"locus YAL030W, strain snc1, hits give low values",1
same,normalized growth,"locus YBL061C, strain skt5, hits give low values",0.992
same,normalized growth,"locus YBR009C, strain hhf1, hits give low values",1.05
same,normalized growth,"locus YBR021W, strain FUR4, hits give low values",1.02
same,normalized growth,"locus YBR023C, strain chs3, hits give low values",0.991
same,normalized growth,"locus YBR171W, strain sec66, hits give low values",0.974
same,normalized growth,"locus YBR229C, strain ROT2, hits give low values",0.993
same,normalized growth,"locus YBR231C, strain swc5, hits give low values",1
same,normalized growth,"locus YBR279W, strain paf1, hits give low values",1.02
same,normalized growth,"locus YCL011C, strain gbp2, hits give low values",1.01
same,normalized growth,"locus YCL016C, strain dcc1, hits give low values",1
same,normalized growth,"locus YCL029C, strain bik1, hits give low values",1.03
same,normalized growth,"locus YCL061C, strain MRC1, hits give low values",1
same,normalized growth,"locus YCL069W, strain vba3, hits give low values",1.01
same,normalized growth,"locus YCR088W, strain abp1, hits give low values",0.997
same,normalized growth,"locus YDL005C, strain med2, hits give low values",0.995
same,normalized growth,"locus YDL035C, strain GPR1, hits give low values",1.01
same,normalized growth,"locus YDL040C, strain nat1, hits give low values",1.01
same,normalized growth,"locus YDL074C, strain BRE1, hits give low values",1.01
same,normalized growth,"locus YDL101C, strain DUN1, hits give low values",1
same,normalized growth,"locus YDL134C, strain PPH21, hits give low values",0.977
same,normalized growth,"locus YDL185W, strain tfp1, hits give low values",1.03
same,normalized growth,"locus YDL192W, strain arf1, hits give low values",1
same,normalized growth,"locus YDR001C, strain nth1, hits give low values",1.01
same,normalized growth,"locus YDR069C, strain doa4, hits give low values",1
same,normalized growth,"locus YDR101C, strain arx1, hits give low values",1.05
same,normalized growth,"locus YDR137W, strain rgp1, hits give low values",0.796 (active)
same,normalized growth,"locus YDR159W, strain sac3, hits give low values",0.974
same,normalized growth,"locus YDR162C, strain NBP2, hits give low values",0.976
same,normalized growth,"locus YDR195W, strain ref2",1.07
same,normalized growth,"locus YDR297W, strain sur2, hits give low values",0.994
same,normalized growth,"locus YDR318W, strain mcm21, hits give low values",0.978
same,normalized growth,"locus YDR334W, strain swr1, hits give low values",1.01
same,normalized growth,"locus YDR335W, strain msn5, hits give low values",1.02
same,normalized growth,"locus YDR388W, hits give low values",1.01
same,normalized growth,"locus YDR392W, strain spt3, hits give low values",0.591 (active)
same,normalized growth,"locus YDR502C, strain sam2, hits give low values",1
same,normalized growth,"locus YEL003W, strain gim4, hits give low values",1.02
same,normalized growth,"locus YEL037C, strain rad23, hits give low values",1.01
same,normalized growth,"locus YEL061C, strain CIN8 (second series), hits give low values",1.01
same,normalized growth,"locus YEL061C, strain CIN8, hits give low values",0.978
same,normalized growth,"locus YER015W, strain faa2, hits give low values",1.01
same,normalized growth,"locus YER016W, strain bim1, hits give low values",0.995
same,normalized growth,"locus YER110C, hits give low values",1.03
same,normalized growth,"locus YER111C, strain swi4, hits give low values",1
same,normalized growth,"locus YER155C, strain BEM2 (second series), hits give low values",0.972
same,normalized growth,"locus YER155C, strain BEM2, hits give low values",1
same,normalized growth,"locus YER167W, strain BCK2, hits give low values",1
same,normalized growth,"locus YFR010W, strain ubp6, hits give low values",1.03
same,normalized growth,"locus YGL078C, strain dbp3, hits give low values",1.02
same,normalized growth,"locus YGL086W, strain mad1, hits give low values",1.03
same,normalized growth,"locus YGL167C, strain pmr1, hits give low values",0.989
same,normalized growth,"locus YGL173C, strain kem1, hits give low values",0.987
same,normalized growth,"locus YGL227W, strain vid30, hits give low values",1
same,normalized growth,"locus YGL240W, strain doc1, hits give low values",1.02
same,normalized growth,"locus YGL248W, strain PDE1, hits give low values",0.994
same,normalized growth,"locus YGL253W, strain hxk2, hits give low values",0.986
same,normalized growth,"locus YGR078C, strain PAC10, hits give low values",1
same,normalized growth,"locus YGR135W, strain pre9, hits give low values",1
same,normalized growth,"locus YGR252W, strain gcn5, hits give low values",1
same,normalized growth,"locus YHR013C, strain ard1, hits give low values",1.01
same,normalized growth,"locus YHR027C, strain rpn1, hits give low values",0.999
same,normalized growth,"locus YHR030C, strain SLT2, hits give low values",0.988
same,normalized growth,"locus YHR079C, strain IRE1 (second series), hits give low values",1.01
same,normalized growth,"locus YHR094C, strain hxt1, hits give low values",1.01
same,normalized growth,"locus YHR129C, strain ARP1, hits give low values",0.993
same,normalized growth,"locus YHR142W, strain chs7, hits give low values",0.99
same,normalized growth,"locus YHR200W, strain rpn10, hits give low values",1.03
same,normalized growth,"locus YIL066C, strain RNR3, hits give low values",0.982
same,normalized growth,"locus YIL073C, strain SPO22, hits give low values",1.01
same,normalized growth,"locus YIL125W, strain kgd1, hits give low values",1.02
same,normalized growth,"locus YIR030C, strain dcg1, hits give low values",1
same,normalized growth,"locus YJL092W, strain hpr5, hits give low values",0.998
same,normalized growth,"locus YJL095W, strain BCK1 (second series), hits give low values",0.995
same,normalized growth,"locus YJL095W, strain BCK1, hits give low values",0.94
same,normalized growth,"locus YJL115W, strain asf1, hits give low values",1.01
same,normalized growth,"locus YJL129C, strain trk1, hits give low values",0.918
same,normalized growth,"locus YJL134W, strain LCB3, hits give low values",0.994
same,normalized growth,"locus YJL154C, strain vps35, hits give low values",1.01
same,normalized growth,"locus YJL164C, strain tpk1, hits give low values",1.02
same,normalized growth,"locus YJL166W, strain qcr8, hits give low values",0.961
same,normalized growth,"locus YJL168C, strain set2, hits give low values",1.02
same,normalized growth,"locus YJL187C, strain SWE1 (second series), hits give low values",1
same,normalized growth,"locus YJL187C, strain SWE1, hits give low values",0.996
same,normalized growth,"locus YJR043C, strain POL32, hits give low values",1.03
same,normalized growth,"locus YKL009W, strain mrt4, hits give low values",1.01
same,normalized growth,"locus YKL068W, hits give low values",0.996
same,normalized growth,"locus YKL085W, strain MDH1 (second series), hits give low values",0.988
same,normalized growth,"locus YKL085W, strain MDH1, hits give low values",0.988
same,normalized growth,"locus YKL160W, strain elf1, hits give low values",0.928
same,normalized growth,"locus YKL190W, strain CNB1, hits give low values",0.989
same,normalized growth,"locus YKR001C, strain vps1, hits give low values",1.01
same,normalized growth,"locus YKR026C, strain gcn3, hits give low values",0.998
same,normalized growth,"locus YKR091W, strain srl3, hits give low values",0.997
same,normalized growth,"locus YLL001W, strain dnm1, hits give low values",0.957
same,normalized growth,"locus YLL026W, hits give low values",1
same,normalized growth,"locus YLL041C, strain sdh2, hits give low values",1
same,normalized growth,"locus YLR027C, strain aat2, hits give low values",0.999
same,normalized growth,"locus YLR039C, strain RIC1, hits give low values",0.921
same,normalized growth,"locus YLR058C, strain SHM2, hits give low values",0.982
same,normalized growth,"locus YLR102C, strain apc9, hits give low values",1.01
same,normalized growth,"locus YLR221C, strain rsa3, hits give low values",0.979
same,normalized growth,"locus YLR258W, strain gsy2, hits give low values",1.01
same,normalized growth,"locus YLR262C, strain YPT6 (second series), hits give low values",0.794 (active)
same,normalized growth,"locus YLR262C, strain YPT6, hits give low values",0.889
same,normalized growth,"locus YLR268W, strain sec22, hits give low values",1.03
same,normalized growth,"locus YLR320W, strain mms22, hits give low values",0.918
same,normalized growth,"locus YLR330W, strain CHS5, hits give low values",1
same,normalized growth,"locus YLR342W, strain FKS1 (second series), hits give low values",1
same,normalized growth,"locus YLR342W, strain FKS1, hits give low values",0.98
same,normalized growth,"locus YLR357W, strain rsc2, hits give low values",1.07
same,normalized growth,"locus YLR370C, strain arc18, hits give low values",1
same,normalized growth,"locus YLR371W, strain rom2, hits give low values",1.02
same,normalized growth,"locus YLR384C, strain iki3, hits give low values",1.01
same,normalized growth,"locus YLR418C, strain cdc73, hits give low values",0.947
same,normalized growth,"locus YML016C, strain PPZ1, hits give low values",0.992
same,normalized growth,"locus YML032C, strain rad52, hits give low values",0.992
same,normalized growth,"locus YML120C, strain ndi1, hits give low values",0.989
same,normalized growth,"locus YML124C, strain tub3, hits give low values",1
same,normalized growth,"locus YMR058W, strain fet3, hits give low values",1
same,normalized growth,"locus YMR078C, strain ctf18, hits give low values",1
same,normalized growth,"locus YMR125W, strain sto1, hits give low values",0.976
same,normalized growth,"locus YMR129W, hits give low values",1
same,normalized growth,"locus YMR205C, strain PFK2, hits give low values",0.878
same,normalized growth,"locus YMR223W, strain ubp8, hits give low values",0.986
same,normalized growth,"locus YMR231W, strain pep5, hits give low values",1
same,normalized growth,"locus YMR263W, strain SAP30, hits give low values",0.996
same,normalized growth,"locus YMR307W, strain GAS1, hits give low values",0.848
same,normalized growth,"locus YNL067W, strain RPL9B, hits give low values",0.998
same,normalized growth,"locus YNL071W, strain lat1, hits give low values",0.882 (active)
same,normalized growth,"locus YNL209W, strain ssb2, hits give low values",1.01
same,normalized growth,"locus YNL233W, strain BNI4, hits give low values",1.02
same,normalized growth,"locus YNL248C, strain rpa49, hits give low values",0.952
same,normalized growth,"locus YNL250W, strain rad50, hits give low values",1.02
same,normalized growth,"locus YNL271C, strain bni1, hits give low values",0.999
same,normalized growth,"locus YNL298W, strain CLA4, hits give low values",1.02
same,normalized growth,"locus YNL307C, strain MCK1, hits give low values",1.01
same,normalized growth,"locus YNL322C, strain KRE1 (second series), hits give low values",1.01
same,normalized growth,"locus YNL322C, strain KRE1, hits give low values",0.995
same,normalized growth,"locus YNR049C, strain mso1, hits give low values",1.01
same,normalized growth,"locus YNR052C, strain pop2, hits give low values",1
same,normalized growth,"locus YOL012C, strain htz1",0.997
same,normalized growth,"locus YOL147C, strain pex11, hits give low values",1
same,normalized growth,"locus YOR001W, strain rrp6, hits give low values",1.03
same,normalized growth,"locus YOR061W, strain CKA2, hits give low values",0.985
same,normalized growth,"locus YOR069W, strain VPS5, hits give low values",0.992
same,normalized growth,"locus YOR070C, strain gyp1, hits give low values",1
same,normalized growth,"locus YOR080W, strain dia2, hits give low values",1.02
same,normalized growth,"locus YOR083W, strain WHI5, hits give low values",0.949
same,normalized growth,"locus YOR106W, strain vam3, hits give low values",0.968
same,normalized growth,"locus YOR136W, strain idh2, hits give low values",1.03
same,normalized growth,"locus YOR144C, strain elg1, hits give low values",1.01
same,normalized growth,"locus YOR184W, strain ser1, hits give low values",0.921
same,normalized growth,"locus YOR265W, strain rbl2, hits give low values",1.01
same,normalized growth,"locus YOR270C, strain vph1, hits give low values",0.883
same,normalized growth,"locus YOR290C, strain snf2, hits give low values",1
same,normalized growth,"locus YOR316C, strain cot1, hits give low values",1.01
same,normalized growth,"locus YPL051W, strain arl3, hits give low values",0.951
same,normalized growth,"locus YPL078C, strain atp4, hits give low values",0.93
same,normalized growth,"locus YPL106C, strain sse1, hits give low values",1.06
same,normalized growth,"locus YPL240C, strain hsp82, hits give low values",1
same,normalized growth,"locus YPL241C, strain CIN2, hits give low values",0.973
same,normalized growth,"locus YPR119W, strain clb2, hits give low values",1
same,normalized growth,"locus YPR141C, strain kar3, hits give low values",0.994
same,normalized growth,"locus YPR163C, strain tif3, hits give low values",1.01
same,normalized growth,"locus YPR167C, strain met16, hits give low values",1.01
same,normalized growth,"strain wtn01, hits give low values",1.04
